Bioassay records as filed in PubChem BioAssay.
Compounds with a hit are over-represented: about 3.1% of the library has one in this group of screens.
NCF1 inh = blocks human p47phox regulatory protein of NADPH oxidases; hit rate 0.53% among 220,000; inhibition, % at 24.7 µM; p47phox/p22phox peptide binding, fluorescence polarization, 2 h;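 active means inhibition above about 30%, limit read from the data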;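 further: 0% = p47phox with labelled peptide and 100% = labelled peptide alone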
Target sequence (P14598 whole entry, looked up): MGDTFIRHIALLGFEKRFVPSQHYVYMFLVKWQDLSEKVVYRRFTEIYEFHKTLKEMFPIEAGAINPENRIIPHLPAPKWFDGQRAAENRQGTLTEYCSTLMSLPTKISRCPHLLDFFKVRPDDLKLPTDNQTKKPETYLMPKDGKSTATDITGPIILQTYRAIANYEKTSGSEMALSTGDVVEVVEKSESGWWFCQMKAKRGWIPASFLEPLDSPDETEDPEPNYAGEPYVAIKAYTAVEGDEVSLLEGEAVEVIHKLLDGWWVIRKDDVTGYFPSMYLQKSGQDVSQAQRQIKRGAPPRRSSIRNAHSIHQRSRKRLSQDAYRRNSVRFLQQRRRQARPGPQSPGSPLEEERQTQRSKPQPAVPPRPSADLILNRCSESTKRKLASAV
14-3-3 Bad inh = disrupts binding of bovine 14-3-3 zeta to phospho-Bad peptide; P63103; TR-FRET 14-3-3zeta/Dy647-pBad peptide displacement, 1 h; inhibition, % at 21.7 µM; hit rate 0.71% among 220,000;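 active means inhibition above about 70%, limit read from the data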;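 further: 0% = full 14-3-3 plus peptide FRET controls and 100% = background without 14-3-3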
Target sequence (P63103 whole entry, looked up): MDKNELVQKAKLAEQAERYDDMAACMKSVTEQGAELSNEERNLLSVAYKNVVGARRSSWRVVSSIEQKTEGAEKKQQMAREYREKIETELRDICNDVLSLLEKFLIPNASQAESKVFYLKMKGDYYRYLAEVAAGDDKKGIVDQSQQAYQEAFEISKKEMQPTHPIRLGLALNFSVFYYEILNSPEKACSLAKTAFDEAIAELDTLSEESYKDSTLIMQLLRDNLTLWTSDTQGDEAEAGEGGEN
Mcl1 Bid PPI = disrupts binding of human Mcl-1 to Bid peptide. hit rate 0.97% among 220,000. TR-FRET Mcl-1/Bid-Dy647 peptide binding, 1536-well. Q07820. inhibition, % at 21.7 µM;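 active means compounds that cut the binding signal by more than half at the single screening dose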;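 further: His-tagged Mcl-1 with europium anti-His antibody binding Bid BH3 peptide; 0% = Mcl-1 plus peptide wells and 100% = peptide-only wells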
Mcl1-Noxa inh = disrupts binding of human Mcl-1 to Noxa peptide; Q07820; TR-FRET Mcl-1/Noxa peptide binding, 2 h; inhibition, % at 21.7 µM; hit rate 1.5% among 220,000; AID 1022;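 active means compounds that cut the protein-peptide binding signal by more than 50% relative to plate controls in a single-dose test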;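 further: His-tagged Mcl-1 with rhodamine Noxa BH3 peptide and terbium anti-His antibody; 0% = Mcl-1 plus Noxa peptide wells and 100% = peptide-only wells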
Bim-Mcl-1 = human Bim-Mcl-1 interaction inhibition; Q07820; Bead-based flow cytometry, Bim peptide-Mcl-1 binding; inhibition, % at 10 µM; hit rate 0.1% among 190,000; AID 1009; in the data active means inhibition above about 40%;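 further: 0% = no compound tracer wells and 100% = peptide blocker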
The depositor's hits bear a star; nt = no result given; [ ] = dose if it differs, or a comment.

SMILES	NCF1 inh	14-3-3 Bad inh	Mcl1 Bid PPI	Mcl1-Noxa inh	Bim-Mcl-1
C=CCC1(/C=N/O)CCOC(C)(C)C1 (stereo not drawn)	63.6*	1.7	98.3*	-24.0	nt
CC(=O)c1c(C)nc(-c2ccc(Cl)cc2)nc1N	-10.5	44.8	-19.9	30.6	3.0
COc1cc(/C=N/Nc2ccccc2C(F)(F)F)ccc1O	-2.0	-2.1	-26.2	47.2	-1.0
O=c1oc2cc(O)ccc2c2oc3cc(O)ccc3c12	-92.8	27.3	37.3	54.6*	2.0
O=C(NCC1COc2ccccc2O1)C1CCCN(S(=O)(=O)c2cccc3nsnc23)C1 (stereo not drawn)	0.2	13.4	-5.2	10.7	14.0
Cc1ccc(S(=O)(=O)N2CCC(C(=O)C3C(=O)CCCC3=O)CC2)cc1	2.3	-11.3	-16.4	-5.8	-2.0
Oc1c(Br)cc(C=Nc2ccc3nc(-c4ccccc4)[nH]c3c2)c(O)c1Br	-26.0	1.6	-64.3	94.1*	4.0
Cc1cc(C)cc(NC(=S)NN)c1	-10.0	-0.9	-66.1	1.1	-1.0
CN(C)c1ccc(C(CNC(=O)c2ccccc2F)c2c[nH]c3ccccc23)cc1 (stereo not drawn)	2.2	-1.1	-2.5	65.8*	27.0
NC(=O)Cn1c(=O)n(C2CCCCC2)c(=O)c2c3c(sc21)CCCCC3	-2.1	3.6	5.8	6.2	-5.0
Cc1cc(NS(=O)(=O)c2ccc(Nc3nc(-c4sc(NC(=O)c5ccccc5)nc4C)cs3)cc2)no1	-60.6	7.4	-27.2	116.5*	1.0
O=C(/C=C/c1ccco1)Nc1ccc2nn(-c3ccccc3)nc2c1	-10.4	10.5	-45.5	78.4*	-5.0
O=C(Nc1ccc(Cl)cc1Cl)c1ccc(-c2ccccc2)cc1	-6.1	-5.8	4.2	69.9*	-3.0
O=C(/C=C/Sc1ccc(C(F)(F)F)cn1)c1ccccc1	0.2	0.8	-18.3	5.0	nt
COCCNC(=O)c1c(N)n(/N=C/c2cccs2)c2nc3ccccc3nc12	-5.7	22.3	17.8	12.5	-1.0
CCOc1ccc(NC(=O)c2ccc(NC(=O)CSc3nc4ccccc4c(=O)[nH]3)cc2)cc1	-38.2	26.4	12.2	24.3	-5.0
O=C1c2cccc3c(O)ccc(c23)C(=O)N1Cc1ccccc1	36.8*	-20.3	1.4	-129.0	nt
O=CN/C=C/c1cc(O)ccc1O	-8.9	0.3	-196.2	57.3*	nt
CC(Nc1ccc(N2CCOCC2)cc1)C(=O)N1c2ccccc2CC1C (stereo not drawn)	1.1	84.3*	-53.5	18.0	nt
COc1ccc(-c2ccc(/C=N/NC(=O)c3cccnc3)o2)c([N+](=O)[O-])c1	-19.3	79.4*[fluorescence artefact?]	38.2	73.8*	1.0
CCN1CCCc2cc(CN(CCN3CCOCC3)C(=S)Nc3ccc(OC)c(Cl)c3)ccc21	-23.4	-2.6	-37.9	-3.5	0.0
Cn1c(=O)c2cc3ccccc3nc2n(C)c1=O	3.1	-2.8	1.8	7.1	nt
O=[N+]([O-])c1ccccc1/C=C/C=N/n1c(-c2ccc(Cl)cc2)n[nH]c1=S	-38.6	79.0*	7.7	14.6	-5.0
Cc1cc(=O)oc2cc(OCc3ccc(C(=O)N4CCN(c5ccc([N+](=O)[O-])cc5)CC4)cc3)ccc12	-20.7	-7.7	-5.1	0.5	0.0
O=[N+]([O-])c1ccc(/C=N/n2c(CO)nc3ccccc32)s1	6.3	10.1	30.3	57.7*	-6.0
SMILES	NCF1 inh	14-3-3 Bad inh	Mcl1 Bid PPI	Mcl1-Noxa inh	Bim-Mcl-1
O=C(Nc1nc(-c2ccncc2)cs1)c1ccco1	-10.4	-5.2	-13.0	93.9*	-1.0
COC(=O)CCC(=O)OC1(C)C(=O)C=C2C=C3CCCN3C=C2C1=O (stereo not drawn)	8.0	-2.1	-47.6	53.6*	nt
N#Cc1c(Cl)nc2c(c1C#N)CCCC2	-3.2	3.1	-3.7	3.1	nt
Clc1cccc(N/N=C/c2ccc(N3CCOCC3)s2)c1	8.4	0.6	-38.1	86.8*	-14.0
CNc1nn(-c2cccc(Cl)c2)nc1N	-60.8	-5.4	95.7*	-65.6	-6.0
O=c1cc(CO)oc(C(Nc2ccccn2)c2ccccc2Cl)c1O (stereo not drawn)	-10.1	4.5	6.7	45.0	0.0
CCOC(=O)Cn1nc(C)c(NC(=O)COc2ccc(C)c(C)c2)c1C	-14.2	1.6	-41.6	3.3	nt
Cc1cccn2c(=O)c(C=O)c(N3CCSCC3)nc12	4.9	-1.4	-13.0	20.1	nt
CC(C)(C)C(=O)Nc1nc(C2CCCN2S(=O)(=O)c2ccc(Cl)cc2)cs1 (stereo not drawn)	11.3	71.3*	-19.1	-7.7	2.0
CC(C)n1c(=S)[nH]c2c1c(=O)[nH]c(=O)n2C	12.9	-0.1	-39.4	54.4*	-3.0
COc1ccc(/C=C2\SC(=S)N(CC3CCCO3)C2=O)cc1 (stereo not drawn)	-7.2	8.7	20.2	-24.3	nt
OC(Cn1ccnc1)c1ccc(Cl)cc1Cl (stereo not drawn)	-5.3	-0.9	6.2	18.3	-4.0
CCN1CCCc2cc(CN(CCN3CCOCC3)C(=S)Nc3ccccc3OC)ccc21	-6.9	-8.8	-60.6	59.7*	-2.0
COc1ccc(Br)cc1C(=O)N/N=C/c1ccc([N+](=O)[O-])cc1	-5.3	15.4	5.0	16.7	-3.0
Cc1nc2ccccc2n1CCC(=O)O	-1.8	53.7	4.0	4.2	6.0
Cc1cccc(-n2c(N)c(C(=O)NCCN3CCOCC3)c3nc4ccccc4nc32)c1	-11.3	70.7*	8.2	23.1	-2.0
CC(NCc1ccccc1)C1COc2ccccc2O1 (stereo not drawn)	0.5	48.3	60.0*	nt	-3.0
CC1Cc2nc(SCC(=O)N3CCc4ccccc43)n(C)c(=O)c2S1 (stereo not drawn)	34.5*	-21.6	-11.6	11.5	0.0
CN(C)c1ccc(NC(=O)c2sc(SCC(=O)Nc3nccs3)nc2N)cc1	-7.1	5.4	-29.1	66.0*	-5.0
O=C(NCc1ccccc1)C(=O)NCC(c1ccco1)N1CCN(c2ccccc2F)CC1 (stereo not drawn)	59.1*	-7.2	-45.0	0.9	-3.0
Cc1oc(-c2ccccc2)cc1C(=O)Nc1ccc(N(C)C)cc1	-3.0	2.6	6.0	72.8*	0.0
O=C1OCC2OC(O)C(O)C(O)C2OC(=O)c2cc(O)c(O)c(O)c2-c2c(O)c(O)c3oc(=O)c4c(c(O)c(O)c5oc(=O)c2c3c54)-c2c1cc(O)c(O)c2O (stereo not drawn)	0.7	75.2*	-9.8	104.7*	nt
CC1(C)Cc2c(C#N)c(OCC(=O)c3ccc(Cl)cc3)nc(-c3ccco3)c2CO1	-14.9	-4.6	-18.3	0.7	-1.0
CCOC(=O)N1CCC(N2CCN(S(=O)(=O)c3ccc(C)cc3)CC2)CC1	7.9	63.7	30.6	8.1	-1.0
O=C1NCCN1c1ccc(CN2CCN(C3CCCCC3)C(CCO)C2)cc1 (stereo not drawn)	64.0*	2.8	-22.8	-8.9	0.0
COC(=O)c1sc(NC(=O)Cc2cccs2)nc1C	-9.8	-6.6	-25.1	-1.6	-1.0
